According to the supplement of paper PMC11732987, “Enantioselective OTUD7B fragment discovery through chemoproteomics screening and high-throughput optimisation” (Communications Chemistry, 2025):

Key:
Experiment in all cases: log2 ratio of Biotin-Ahx-Ub-VS probe labelling (fragment/DMSO); higher = less target engagement (more negative = stronger competition), active = hit call of the paper (q ≤ 0.05, log2 ratio ≤ -1)
Details in all cases: compound concentration: 200 uM; treatment time: 3 h
[1] = target: USP34 (UniProt Q70CQ2)
Procedure, shortened: (§1)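 Using Biotin-Ahx-Ub-VS at 0.5 µM final for 1 h, DUBs were labelled in HEK293T lysate (495 µg per sample) that had first been treated in triplicate with fragment at 200 µM or vehicle for 3 h. NeutrAvidin enrichment, LysC and trypsin digestion and diaPASEF LC-MS/MS followed. Spectronaut label-free quantities were global-median-normalised. Values are average log2 fragment/vehicle ratios by unpaired t-test, using proteins with ≥2 unique peptides.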

[2] = target: T1, USP36 (UniProt Q9P275)
T1 sequence (whole entry): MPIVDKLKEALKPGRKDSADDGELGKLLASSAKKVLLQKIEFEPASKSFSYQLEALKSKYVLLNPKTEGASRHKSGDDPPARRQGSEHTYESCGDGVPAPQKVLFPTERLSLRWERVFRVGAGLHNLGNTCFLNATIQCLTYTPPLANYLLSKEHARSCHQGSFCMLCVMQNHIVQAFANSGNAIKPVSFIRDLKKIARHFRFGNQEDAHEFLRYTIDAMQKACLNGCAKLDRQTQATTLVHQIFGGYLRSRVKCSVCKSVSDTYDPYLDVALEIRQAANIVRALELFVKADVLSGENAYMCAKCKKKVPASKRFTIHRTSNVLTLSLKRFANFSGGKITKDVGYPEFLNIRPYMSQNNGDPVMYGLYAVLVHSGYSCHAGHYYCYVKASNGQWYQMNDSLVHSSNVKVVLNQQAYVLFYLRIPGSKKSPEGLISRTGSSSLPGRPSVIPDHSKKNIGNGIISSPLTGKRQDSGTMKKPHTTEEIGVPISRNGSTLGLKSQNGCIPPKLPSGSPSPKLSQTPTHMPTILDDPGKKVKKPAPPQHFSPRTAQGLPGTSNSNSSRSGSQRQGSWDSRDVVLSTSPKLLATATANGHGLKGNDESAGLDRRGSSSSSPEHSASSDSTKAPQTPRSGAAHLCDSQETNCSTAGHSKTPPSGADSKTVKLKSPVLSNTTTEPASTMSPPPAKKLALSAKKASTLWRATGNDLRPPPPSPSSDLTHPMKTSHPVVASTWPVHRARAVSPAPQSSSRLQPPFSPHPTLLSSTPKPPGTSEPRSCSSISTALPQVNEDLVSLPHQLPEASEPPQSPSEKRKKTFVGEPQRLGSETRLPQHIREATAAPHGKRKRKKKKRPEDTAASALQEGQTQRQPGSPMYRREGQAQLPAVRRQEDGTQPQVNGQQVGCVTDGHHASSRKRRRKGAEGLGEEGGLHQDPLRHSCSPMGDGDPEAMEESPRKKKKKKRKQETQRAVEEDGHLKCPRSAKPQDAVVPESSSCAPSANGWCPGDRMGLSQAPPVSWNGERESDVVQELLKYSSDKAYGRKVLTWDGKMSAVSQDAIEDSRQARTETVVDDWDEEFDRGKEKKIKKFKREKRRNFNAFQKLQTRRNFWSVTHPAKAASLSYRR
Procedure, shortened: as §1

[3] = target: T2, USP38 (UniProt Q8NB14)
T2 sequence (whole entry): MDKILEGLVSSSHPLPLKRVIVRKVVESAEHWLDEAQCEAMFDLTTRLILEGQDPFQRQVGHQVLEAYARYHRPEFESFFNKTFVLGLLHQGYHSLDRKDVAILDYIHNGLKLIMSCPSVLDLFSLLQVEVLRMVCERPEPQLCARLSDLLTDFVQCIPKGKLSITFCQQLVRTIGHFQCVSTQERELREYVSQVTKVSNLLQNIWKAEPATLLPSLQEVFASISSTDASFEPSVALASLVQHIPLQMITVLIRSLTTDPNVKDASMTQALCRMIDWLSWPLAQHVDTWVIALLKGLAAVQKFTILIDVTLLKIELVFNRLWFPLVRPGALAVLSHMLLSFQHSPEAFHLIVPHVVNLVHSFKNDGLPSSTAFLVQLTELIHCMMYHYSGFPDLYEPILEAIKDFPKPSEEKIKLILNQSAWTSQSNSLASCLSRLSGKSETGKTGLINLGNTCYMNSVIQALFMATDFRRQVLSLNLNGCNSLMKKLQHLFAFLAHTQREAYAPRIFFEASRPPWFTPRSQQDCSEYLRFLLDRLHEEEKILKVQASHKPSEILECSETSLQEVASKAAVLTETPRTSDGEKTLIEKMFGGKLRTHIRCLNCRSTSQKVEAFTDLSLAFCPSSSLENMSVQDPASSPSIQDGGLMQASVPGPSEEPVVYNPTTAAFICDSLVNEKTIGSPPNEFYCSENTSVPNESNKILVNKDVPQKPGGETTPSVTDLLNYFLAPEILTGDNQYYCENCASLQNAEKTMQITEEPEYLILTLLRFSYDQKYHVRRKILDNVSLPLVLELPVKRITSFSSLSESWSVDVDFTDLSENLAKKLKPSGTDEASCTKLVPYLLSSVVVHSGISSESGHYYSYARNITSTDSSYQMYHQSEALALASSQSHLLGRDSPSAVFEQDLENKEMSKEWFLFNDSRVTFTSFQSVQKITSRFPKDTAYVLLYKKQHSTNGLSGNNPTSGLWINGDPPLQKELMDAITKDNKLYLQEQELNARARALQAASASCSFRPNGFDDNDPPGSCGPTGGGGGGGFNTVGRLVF
Procedure, shortened: as §1

[4] = target: T3, USP39 (UniProt Q53GS9)
T3 sequence (whole entry): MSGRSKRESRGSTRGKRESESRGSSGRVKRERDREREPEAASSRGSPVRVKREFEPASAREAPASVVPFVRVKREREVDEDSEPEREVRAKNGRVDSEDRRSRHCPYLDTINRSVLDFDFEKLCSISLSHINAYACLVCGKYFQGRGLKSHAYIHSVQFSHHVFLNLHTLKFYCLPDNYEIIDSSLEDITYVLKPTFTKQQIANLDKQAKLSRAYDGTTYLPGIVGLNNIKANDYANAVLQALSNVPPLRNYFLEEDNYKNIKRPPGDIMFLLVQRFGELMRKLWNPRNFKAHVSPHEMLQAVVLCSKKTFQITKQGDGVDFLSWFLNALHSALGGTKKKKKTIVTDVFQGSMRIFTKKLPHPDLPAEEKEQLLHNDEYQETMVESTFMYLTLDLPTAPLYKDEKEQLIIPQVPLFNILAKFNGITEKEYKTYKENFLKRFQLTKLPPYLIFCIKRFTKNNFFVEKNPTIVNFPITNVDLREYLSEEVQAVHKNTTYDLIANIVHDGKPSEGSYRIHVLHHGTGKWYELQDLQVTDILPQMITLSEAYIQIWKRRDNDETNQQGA
Procedure, shortened: as §1

[5] = target: T4, USP4 (UniProt Q13107)
T4 sequence (whole entry): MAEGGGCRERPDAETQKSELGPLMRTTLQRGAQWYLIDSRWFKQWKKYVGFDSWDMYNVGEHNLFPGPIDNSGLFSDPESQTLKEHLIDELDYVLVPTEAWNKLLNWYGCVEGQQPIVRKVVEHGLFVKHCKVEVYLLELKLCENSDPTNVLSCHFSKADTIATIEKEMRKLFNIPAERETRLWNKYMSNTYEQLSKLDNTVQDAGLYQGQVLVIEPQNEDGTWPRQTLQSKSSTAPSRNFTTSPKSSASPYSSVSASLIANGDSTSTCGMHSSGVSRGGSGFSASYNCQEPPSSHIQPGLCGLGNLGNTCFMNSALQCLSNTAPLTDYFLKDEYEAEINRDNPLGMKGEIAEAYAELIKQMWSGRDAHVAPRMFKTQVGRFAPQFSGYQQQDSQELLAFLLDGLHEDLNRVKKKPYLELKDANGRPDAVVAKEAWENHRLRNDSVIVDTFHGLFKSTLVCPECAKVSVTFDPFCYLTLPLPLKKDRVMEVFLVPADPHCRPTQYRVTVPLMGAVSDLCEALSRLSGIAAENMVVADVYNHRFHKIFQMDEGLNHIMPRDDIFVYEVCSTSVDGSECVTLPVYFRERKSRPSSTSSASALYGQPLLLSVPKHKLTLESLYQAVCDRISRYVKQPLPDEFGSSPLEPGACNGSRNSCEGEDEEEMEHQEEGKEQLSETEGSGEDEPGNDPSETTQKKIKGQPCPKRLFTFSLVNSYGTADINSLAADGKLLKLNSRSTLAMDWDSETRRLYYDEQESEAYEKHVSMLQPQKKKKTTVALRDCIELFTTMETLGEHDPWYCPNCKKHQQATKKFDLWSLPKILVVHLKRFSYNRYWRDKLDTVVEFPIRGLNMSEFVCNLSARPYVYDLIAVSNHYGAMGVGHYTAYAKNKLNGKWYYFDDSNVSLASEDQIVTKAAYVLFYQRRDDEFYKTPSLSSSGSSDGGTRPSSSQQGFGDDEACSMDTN
Procedure, shortened: as §1

Measured: log2 ratio of Biotin-Ahx-Ub-VS probe labelling

Chain of USP34 (Q70CQ2 whole entry, the tested form may be a part): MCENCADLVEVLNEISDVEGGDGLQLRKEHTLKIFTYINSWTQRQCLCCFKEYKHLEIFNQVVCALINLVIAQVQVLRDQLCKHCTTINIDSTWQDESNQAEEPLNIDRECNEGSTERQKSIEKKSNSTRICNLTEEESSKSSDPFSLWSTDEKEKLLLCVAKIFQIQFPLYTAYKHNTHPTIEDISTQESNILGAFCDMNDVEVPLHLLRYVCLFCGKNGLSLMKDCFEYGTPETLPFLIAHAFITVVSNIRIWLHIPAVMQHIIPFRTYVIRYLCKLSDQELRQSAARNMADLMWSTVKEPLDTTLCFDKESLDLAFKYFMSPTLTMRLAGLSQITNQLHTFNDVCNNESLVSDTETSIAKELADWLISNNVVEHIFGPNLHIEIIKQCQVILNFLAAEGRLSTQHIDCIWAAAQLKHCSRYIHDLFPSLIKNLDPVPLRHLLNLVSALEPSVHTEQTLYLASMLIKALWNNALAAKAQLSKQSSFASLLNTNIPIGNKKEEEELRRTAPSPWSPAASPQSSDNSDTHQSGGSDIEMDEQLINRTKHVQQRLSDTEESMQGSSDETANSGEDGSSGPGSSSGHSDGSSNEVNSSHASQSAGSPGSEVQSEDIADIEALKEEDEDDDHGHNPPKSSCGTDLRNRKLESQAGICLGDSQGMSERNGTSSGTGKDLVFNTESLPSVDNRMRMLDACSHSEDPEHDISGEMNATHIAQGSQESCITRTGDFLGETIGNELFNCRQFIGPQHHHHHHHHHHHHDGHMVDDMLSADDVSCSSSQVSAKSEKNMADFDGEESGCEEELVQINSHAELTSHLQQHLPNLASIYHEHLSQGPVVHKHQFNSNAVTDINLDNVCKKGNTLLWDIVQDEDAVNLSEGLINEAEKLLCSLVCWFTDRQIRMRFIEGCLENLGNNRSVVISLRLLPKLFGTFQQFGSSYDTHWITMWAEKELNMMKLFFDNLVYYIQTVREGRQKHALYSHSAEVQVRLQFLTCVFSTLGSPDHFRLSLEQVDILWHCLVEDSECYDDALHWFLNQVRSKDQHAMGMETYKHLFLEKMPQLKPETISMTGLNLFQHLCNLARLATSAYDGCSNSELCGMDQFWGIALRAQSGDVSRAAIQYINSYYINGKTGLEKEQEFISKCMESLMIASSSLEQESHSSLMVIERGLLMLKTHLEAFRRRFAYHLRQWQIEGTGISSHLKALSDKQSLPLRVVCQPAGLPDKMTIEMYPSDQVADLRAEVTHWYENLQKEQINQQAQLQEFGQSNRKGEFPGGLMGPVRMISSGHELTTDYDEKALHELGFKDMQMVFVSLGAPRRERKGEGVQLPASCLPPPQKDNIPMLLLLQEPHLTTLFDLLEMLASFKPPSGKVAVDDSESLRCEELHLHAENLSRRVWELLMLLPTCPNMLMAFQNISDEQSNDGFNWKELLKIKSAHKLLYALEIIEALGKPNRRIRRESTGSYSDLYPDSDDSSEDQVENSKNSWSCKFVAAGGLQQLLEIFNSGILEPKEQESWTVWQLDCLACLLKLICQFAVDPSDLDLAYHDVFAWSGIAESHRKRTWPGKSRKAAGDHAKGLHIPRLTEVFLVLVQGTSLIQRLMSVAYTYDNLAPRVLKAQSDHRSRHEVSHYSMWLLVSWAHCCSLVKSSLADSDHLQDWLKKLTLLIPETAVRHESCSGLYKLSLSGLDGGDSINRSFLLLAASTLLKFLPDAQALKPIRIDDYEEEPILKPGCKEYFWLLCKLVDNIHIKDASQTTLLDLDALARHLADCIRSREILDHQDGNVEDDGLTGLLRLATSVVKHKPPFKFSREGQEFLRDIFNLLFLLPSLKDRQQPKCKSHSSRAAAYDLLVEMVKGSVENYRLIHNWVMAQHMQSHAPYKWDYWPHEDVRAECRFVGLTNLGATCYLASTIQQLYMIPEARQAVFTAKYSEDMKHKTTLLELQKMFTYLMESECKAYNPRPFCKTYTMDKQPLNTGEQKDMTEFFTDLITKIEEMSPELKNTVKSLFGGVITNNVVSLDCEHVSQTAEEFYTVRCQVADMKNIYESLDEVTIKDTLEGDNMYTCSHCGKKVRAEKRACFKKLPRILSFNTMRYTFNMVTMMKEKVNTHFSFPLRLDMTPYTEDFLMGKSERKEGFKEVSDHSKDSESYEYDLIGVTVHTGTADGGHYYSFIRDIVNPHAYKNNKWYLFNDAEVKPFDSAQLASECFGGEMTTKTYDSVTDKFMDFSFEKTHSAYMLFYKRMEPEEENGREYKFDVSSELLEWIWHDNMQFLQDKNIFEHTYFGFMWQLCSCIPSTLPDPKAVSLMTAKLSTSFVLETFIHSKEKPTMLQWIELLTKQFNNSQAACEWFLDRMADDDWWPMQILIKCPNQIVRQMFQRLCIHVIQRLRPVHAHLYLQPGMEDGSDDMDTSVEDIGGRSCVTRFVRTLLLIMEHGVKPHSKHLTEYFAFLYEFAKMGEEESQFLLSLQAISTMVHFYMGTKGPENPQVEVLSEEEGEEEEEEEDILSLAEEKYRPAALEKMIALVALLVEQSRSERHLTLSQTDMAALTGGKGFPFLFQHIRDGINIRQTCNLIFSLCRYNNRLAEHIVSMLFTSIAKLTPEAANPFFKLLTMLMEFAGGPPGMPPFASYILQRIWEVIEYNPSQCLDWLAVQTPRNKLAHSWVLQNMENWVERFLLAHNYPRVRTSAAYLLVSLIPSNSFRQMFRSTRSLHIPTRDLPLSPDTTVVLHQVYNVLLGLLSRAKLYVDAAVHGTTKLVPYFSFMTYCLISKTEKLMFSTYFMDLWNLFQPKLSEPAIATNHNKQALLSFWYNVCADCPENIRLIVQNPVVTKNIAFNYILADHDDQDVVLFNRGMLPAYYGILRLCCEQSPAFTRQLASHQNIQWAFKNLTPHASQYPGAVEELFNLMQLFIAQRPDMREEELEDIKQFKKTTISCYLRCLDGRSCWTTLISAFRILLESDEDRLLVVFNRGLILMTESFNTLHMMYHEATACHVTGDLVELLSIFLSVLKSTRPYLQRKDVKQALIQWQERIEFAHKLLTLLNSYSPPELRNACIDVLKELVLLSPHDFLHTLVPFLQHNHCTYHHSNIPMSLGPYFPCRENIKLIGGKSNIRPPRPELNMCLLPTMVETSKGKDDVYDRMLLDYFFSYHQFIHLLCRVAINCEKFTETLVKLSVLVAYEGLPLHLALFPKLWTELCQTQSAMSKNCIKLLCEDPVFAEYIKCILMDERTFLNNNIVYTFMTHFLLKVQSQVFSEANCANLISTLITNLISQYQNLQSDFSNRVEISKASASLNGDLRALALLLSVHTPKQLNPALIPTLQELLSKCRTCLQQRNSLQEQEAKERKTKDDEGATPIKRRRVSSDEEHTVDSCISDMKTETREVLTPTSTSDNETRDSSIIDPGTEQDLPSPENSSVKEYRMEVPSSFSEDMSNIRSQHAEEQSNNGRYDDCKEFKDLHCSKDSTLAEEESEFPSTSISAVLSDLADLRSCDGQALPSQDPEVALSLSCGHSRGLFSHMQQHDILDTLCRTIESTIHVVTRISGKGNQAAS

Cc1cc(CC(C)NC(=O)CCl)n[nH]1 (stereo not given)
inactive: [1] -0.00217 | [2] -0.0115 | [3] -0.279 | [4] -0.196 | [5] -0.0597
